In PubChem BioAssay AID720532 (National Center for Advancing Translational Sciences (NCATS), 2013):
Where “and” joins values, the source holds several entries; their conditions need not be identical. Equal values may be shown once. The campaign covered roughly 18,000 compounds. About 1,200 (6.7%) were called active. Inconclusive results (about 16%) are left out. Calls come from the whole dose curve; tested in HEK293 cells. The entries come from a sample that favours actives as a whole.

Assay: qHTS for Inhibitors of binding or entry into cells for Marburg Virus
Details: Marburg virus pseudotype entry/binding inhibition, cell-based; series mostly up to 49.2 µM; activity change, negative = inhibition: at the top concentration
% is set by controls: 0 for no effect and ±100 for the full control effect; potency is the fitted concentration of half-maximal effect.

**Q.** With `Cc1ccc(S(=O)(=O)N2CCC(=O)N([C@H](COCc3ccccc3)Cc3ccccc3)CC2)cc1` as the compound, how does the “activity change, negative = inhibition” value read?
**A.** 6.8% (inactive)

**Q.** Which “activity change, negative = inhibition” value does the source give for `CCCCCCCC[C@@H](O)/C=C/C=C/C=C\[C@@H](O)CCCC(=O)O` here?
**A.** 0.476% (inactive)

**Q.** For `CCC(=O)C[C@@H](NC(=O)OC)c1ccccc1`, which activity change, negative = inhibition is on record?
**A.** -1.71% [at 8.59 µM] (inactive)

**Q.** For `C[C@H]1Cc2c(COc3ccccc3)nc3c(c2CO1)CN(C(=O)Nc1cccc(C#N)c1)CC3`, which activity change, negative = inhibition is on record?
**A.** 2.49% [at 8.59 µM] (inactive) and 20.7% [at 8.59 µM] (inactive)

**Q.** Which “activity change, negative = inhibition” value does the source give for `C=C1/C(=C\C=C2\CCCC3(C)C2CCC3C(C)/C=C/C(O)C2CC2)CC(O)CC1O` (centres undefined) here?
**A.** -5.17% (inactive)

**Q.** Which “activity change, negative = inhibition” value does the source give for `Cc1cc2oc(=O)cc(-c3ccccc3)c2c(C)c1-c1ccc(OC(F)(F)F)cc1` here?
**A.** -4.07% (inactive)

**Q.** With `CCOC(=O)C1=C(C)c2ccccc2OC1C(=O)OCC` (centres undefined) as the compound, how does the “activity change, negative = inhibition” value read?
**A.** -10.6% (inactive)

**Q.** With `CCCC(C(=O)OCCN(CC)CC)(c1ccccc1)c1ccccc1` as the compound, how does the Potency read?
**A.** 15.8 µM (active)

**Q.** With `CCCCCCN1C[C@@H](O)[C@H](n2cc(C3CC3)nn2)C[C@H]1c1ccccc1` as the compound, how does the “activity change, negative = inhibition” value read?
**A.** -14.4% (inactive)

**Q.** Which activity change, negative = inhibition does the source give for `COC(=O)N[C@@H](c1ccccc1)[C@]1(C(=O)OC)CCCC1=O` here?
**A.** -27.3% [at 8.59 µM] (inactive)

**Q.** With `COc1ccc(-c2nc(-c3ccccc3)oc2Nc2ccc3ccccc3c2)cc1` as the compound, how does the activity change, negative = inhibition read?
**A.** inactive

**Q.** Which “activity change, negative = inhibition” value does the source give for `N#Cc1cccc(CS(=O)(=O)c2nnnn2-c2cc(C(F)(F)F)cc(C(F)(F)F)c2)c1` here?
**A.** -6.48% (inactive)

**Q.** With `COc1ccc(CNS(=O)(=O)c2cc(Br)ccc2Br)cc1` as the compound, how does the “activity change, negative = inhibition” value read?
**A.** 18.8% (inactive)

**Q.** With `CC(C)=CCCC(C)=CCN1C(=O)[C@]2(O[C@H](C)CC3=CCCC32)c2c(Br)cccc21` (some centres undefined) as the compound, how does the activity change, negative = inhibition read?
**A.** 10.2% [at 8.59 µM] (inactive)

**Q.** With `CC[C@@]12C=C(/C=C/c3ccccc3)[C@](CC)(C1)[C@H](c1ccccc1)CC2=O` as the compound, how does the activity change, negative = inhibition read?
**A.** inactive

**Q.** For `COC(=O)C12C[C@H](C)C3C(C)C(c4ccccc4C31)N2C(=O)C(F)(F)F` (some centres undefined), which activity change, negative = inhibition is on record?
**A.** -25.2% [at 8.59 µM] (inactive)

**Q.** For `N#Cc1c(Cl)c(Cl)c(Cl)c(C#N)c1Cl`, which Potency is on record?
**A.** 1.12 µM (active)

**Q.** With `Cc1ccccc1Nc1oc(-c2ccccc2)nc1C(C)(C)C` as the compound, how does the activity change, negative = inhibition read?
**A.** -15% [at 8.59 µM] (inactive)

**Q.** With `CO[C@H]1[C@H](NC(=O)C(C)C)c2ccccc2C12CCN(Cc1cnc(N(C)C)s1)CC2` as the compound, how does the “activity change, negative = inhibition” value read?
**A.** -20.2% (inactive)

**Q.** Which “activity change, negative = inhibition” value does the source give for `COc1ccc(-c2c(C)cc3oc(=O)cc(-c4ccccc4)c3c2C)cc1F` here?
**A.** 0.588% (inactive)

**Q.** With `CC1(OC(=O)c2ccc(Cl)nc2)C(=O)Cc2cc(-c3ccsc3)ncc2C1=O` (centres undefined) as the compound, how does the activity change, negative = inhibition read?
**A.** -19.4% [at 8.59 µM] (inactive)

**Q.** With `CCCCC/C=C\C/C=C\C/C=C\CCCCCCC(N)=O` as the compound, how does the “activity change, negative = inhibition” value read?
**A.** -17.1% (inactive)

**Q.** With `COC(=O)C=C[C@H]1c2ccccc2[C@@H](OC)[C@@H]1C` as the compound, how does the activity change, negative = inhibition read?
**A.** 16.3% [at 8.59 µM] (inactive) and -4.37% [at 8.59 µM] (inactive)

**Q.** For `CC[C@H]1CN2CCc3cc(OC)c(OC)cc3[C@@H]2C[C@@H]1C[C@H]1NCCc2cc(OC)c(OC)cc21`, which Potency is on record?
**A.** 0.398 µM (active)

**Q.** With `C[C@H](CCC(=O)NCC(=O)O)[C@H]1CC[C@H]2[C@H]3[C@@H](C[C@@H](O)[C@]12C)[C@]1(C)CC[C@H](O)C[C@@H]1C[C@@H]3O` as the compound, how does the activity change, negative = inhibition read?
**A.** 7.66% [at 17.8 µM] (inactive)

**Q.** For `FCOC(C(F)(F)F)C(F)(F)F`, which “activity change, negative = inhibition” value is on record?
**A.** 22.4% (inactive)

**Q.** For `CC(C)c1cc(C(=O)N2CCOc3ccc(CN4CCC(Oc5cccnc5)CC4)cc3C2)n[nH]1`, which “activity change, negative = inhibition” value is on record?
**A.** 25.6% (inactive)

**Q.** Which activity change, negative = inhibition does the source give for `CC(=O)OC[C@H]1O[C@H](C#CC2=CCCCC2)C=C[C@H]1OC(C)=O` here?
**A.** -20.8% [at 8.59 µM] (inactive)

**Q.** Which activity change, negative = inhibition does the source give for `COc1cccc([C@@H]2Oc3ccc(Br)cc3C(=O)[C@H]2OC(=O)NCCc2ccc(OC)c(OC)c2)c1` here?
**A.** inactive

**Q.** Which Potency does the source give for `CC(C)(Cc1c[nH]c2ccc(Cl)cc12)NCCOc1ccccc1OCC1CC1` here?
**A.** 11.2 µM (active) and 8.91 µM (active)

**Q.** For `CC(=O)Oc1c2c(c3c(c1CC=C(C)C)O[C@@]14C(=CC5CC1C(C)(C)OC4(C/C=C(\C)C(=O)O)C5=O)C3=O)OC(C)(CCC=C(C)C)C=C2` (some centres undefined), which Potency is on record?
**A.** 3.55 µM (active)

**Q.** Which activity change, negative = inhibition does the source give for `Cc1cc2c(nc1C)CCCCN2C[C@H](C)ON=C1[C@H]2CCn3c(=O)n(-c4ccccc4)c(=O)n3[C@@H]2[C@H](O)[C@@H]2O[C@H]12` here?
**A.** 26% [at 8.59 µM] (inactive)

**Q.** With `CCOC(=O)N1CCC(N2CCOc3ccc(CN4CCC(O)(c5cccnc5)CC4)cc3C2)CC1` as the compound, how does the “activity change, negative = inhibition” value read?
**A.** -28.6% (inactive)

**Q.** Which “activity change, negative = inhibition” value does the source give for `CC(C)(C)OC(=O)NCCCCC1=CC2=CC(=O)C(C)(OC(=O)c3cccs3)C(=O)C2=CO1` (centres undefined) here?
**A.** -6.53% (inactive)

**Q.** For `CC(C)(CO)CNC(=O)c1ccc2[nH]c(O)c(N=Nc3ccc(S(N)(=O)=O)cc3)c2c1`, which “activity change, negative = inhibition” value is on record?
**A.** 65% (inactive)

**Q.** For `CC(C)(C)OC(=O)NCCCC1=CC2=CC(=O)C(C)(OC(=O)c3ccco3)C(=O)C2=CO1` (centres undefined), which “activity change, negative = inhibition” value is on record?
**A.** -1.5% (inactive)

**Q.** With `COc1ccccc1-c1ccnc(-n2ncc(C(=O)NCCc3ccncc3)c2C)n1` as the compound, how does the “activity change, negative = inhibition” value read?
**A.** -19.5% (inactive)

**Q.** Which “activity change, negative = inhibition” value does the source give for `COc1ccccc1C1CN(CCNC(=O)C2=CCCC2)Cc2ccccc2O1` (centres undefined) here?
**A.** -15.4% (inactive)

**Q.** Which “activity change, negative = inhibition” value does the source give for `COc1ccc(C2=C(N3CCc4ccccc43)C(=O)NC2=O)cc1` here?
**A.** 28.3% (inactive)

**Q.** Which “activity change, negative = inhibition” value does the source give for `CC(C)C(NS(=O)(=O)c1ccc(-c2ccc(Br)cc2)cc1)C(=O)O` (centres undefined) here?
**A.** 8.03% (inactive)

**Q.** With `O=S(O)S(=O)(=O)O` as the compound, how does the “activity change, negative = inhibition” value read?
**A.** 2.36% (inactive)

**Q.** With `CN1C(=O)CN2CCc3ccccc3C2c2cc(Cl)ccc21` (centres undefined) as the compound, how does the activity change, negative = inhibition read?
**A.** inactive

**Q.** For `CC[C@H](C)[C@@H](NC(=O)O[C@@H]1C(=O)c2cc(OC)ccc2O[C@H]1c1cccc(OC)c1)C(=O)OC`, which “activity change, negative = inhibition” value is on record?
**A.** -4.78% (inactive)

**Q.** Which Potency does the source give for `CNCC[C@H](Oc1ccc(C(F)(F)F)cc1)c1ccccc1` here?
**A.** 3.98 µM (active) and 8.91 µM (active)

**Q.** With `COc1ccc([C@H]2C[C@@H](n3cc(COC(=O)c4ccccc4)nn3)[C@H](O)CN2C(=O)c2cccs2)cc1` as the compound, how does the “activity change, negative = inhibition” value read?
**A.** 22.8% (inactive)

**Q.** Which activity change, negative = inhibition does the source give for `COC(=O)C1=C(C)N(Cc2ccccc2)C(=NCCc2ccc([N+](=O)[O-])cc2)NC1c1cccc(F)c1` (centres undefined) here?
**A.** 9.24% [at 8.59 µM] (inactive)

**Q.** With `CCOC(=O)N1CCN(Cc2ccc3c(c2)CN(C(=O)c2cccc(-n4cccn4)c2)CCO3)CC1` as the compound, how does the “activity change, negative = inhibition” value read?
**A.** -8.81% (inactive)

**Q.** With `CC[N+]1(CCOC(=O)C(O)(c2ccccc2)c2ccccc2)CCCCC1` as the compound, how does the activity change, negative = inhibition read?
**A.** inactive

**Q.** Which “activity change, negative = inhibition” value does the source give for `COc1ccc(C2CC(=O)Oc3ccc(C(C)(C)C)cc32)cc1` (centres undefined) here?
**A.** 4.9% (inactive)

**Q.** With `CCCCC/C=C\C/C=C\C/C=C\CCCCC(=O)NCC(=O)O` as the compound, how does the “activity change, negative = inhibition” value read?
**A.** 6.5% (inactive)

**Q.** With `CCCCCCCC/C=C\CCCCCCCC(=O)NCC(=O)O` as the compound, how does the “activity change, negative = inhibition” value read?
**A.** -13% (inactive)

**Q.** For `OC[C@H]1O[C@H](C#Cc2ccccc2)C=C[C@H]1O`, which activity change, negative = inhibition is on record?
**A.** 19.6% [at 8.59 µM] (inactive)

**Q.** With `CSc1ccccc1N1CCN(CCCCCC(=O)NC2CCCc3ccccc32)CC1` (centres undefined) as the compound, how does the Potency read?
**A.** 10 µM (active)

**Q.** With `CC(=O)[O][Sn]([c]1ccccc1)([c]1ccccc1)[c]1ccccc1` as the compound, how does the Potency read?
**A.** 1 µM (active)

**Q.** With `CCOCCOC(=O)C(C)Oc1ccc(Oc2ncc(C(F)(F)F)cc2Cl)cc1` (centres undefined) as the compound, how does the “activity change, negative = inhibition” value read?
**A.** 0.308% (inactive)

**Q.** Which “activity change, negative = inhibition” value does the source give for `Brc1ccc(C2=NCCC(c3ccccc3)O2)cc1` (centres undefined) here?
**A.** 8% (inactive)

**Q.** For `C[C@@H]1[C@@H](c2ccccc2)Oc2c(Cl)cccc2S(=O)(=O)N1Cc1ccc(Cl)cc1`, which “activity change, negative = inhibition” value is on record?
**A.** 19.7% (inactive)

**Q.** Which “activity change, negative = inhibition” value does the source give for `COc1ccc2c(c1)O[C@@H](c1ccc3c(c1)OCO3)[C@H](OC(=O)NCCc1ccc(OC)c(OC)c1)C2=O` here?
**A.** -0.0132% (inactive)

**Q.** With `CCCCN1CC(CO)Oc2cccc(F)c2S1(=O)=O` (centres undefined) as the compound, how does the “activity change, negative = inhibition” value read?
**A.** 23.1% (inactive)

**Q.** Which activity change, negative = inhibition does the source give for `COC(=O)CCCC1=CC2=C(c3ccccc3)C(=O)C(C)(OC(=O)C3CCCC3)C(=O)C2=CN1c1ccc(OC)cc1` (centres undefined) here?
**A.** -5.26% [at 8.59 µM] (inactive)

**Q.** For `COc1ccc2c(c1)O[C@@H](c1ccc3c(c1)OCO3)[C@H](OC(=O)NCc1ccco1)C2=O`, which “activity change, negative = inhibition” value is on record?
**A.** 25% (inactive)

**Q.** Which “activity change, negative = inhibition” value does the source give for `O=C(C1CCCCC1)N1C[C@@H](n2cc(C3CC3)nn2)[C@@H](O)C[C@@H]1c1ccccc1` here?
**A.** -1.69% (inactive)

**Q.** With `COC12CC[C@@]3(C[C@@H]1C(C)(O)C(C)(C)C)[C@H]1Cc4ccc(O)c5c4[C@@]3(CCN1CC1CC1)[C@H]2O5` (some centres undefined) as the compound, how does the Potency read?
**A.** 15.8 µM (active)

**Q.** For `COC(=O)CC=C[C@@H](C)[C@H](NC(=O)OCC(Cl)(Cl)Cl)c1ccccc1`, which activity change, negative = inhibition is on record?
**A.** 0.224% [at 8.59 µM] (inactive)

**Q.** Which Potency does the source give for `CN1CCN2c3ccccc3Cc3ccccc3[C@@H]2C1` here?
**A.** 15.8 µM (active)

**Q.** Which “activity change, negative = inhibition” value does the source give for `Cc1cnc(C)c(-c2cc(F)c3c(c2)CC(CNC(=O)c2cccc(Cn4cccn4)c2)O3)n1` (centres undefined) here?
**A.** 10.3% (inactive)

**Q.** With `C[C@@H]1CC2=CCCC2[C@]2(O1)C(=O)N(CC1CC1)c1cccc(Br)c12` (some centres undefined) as the compound, how does the activity change, negative = inhibition read?
**A.** 72.4% [at 8.59 µM] (inactive)

**Q.** With `CN1CCC[C@@H]1CCO[C@](C)(c1ccccc1)c1ccc(Cl)cc1` as the compound, how does the Potency read?
**A.** 14.1 µM (active) and 28.2 µM (active)

**Q.** For `C=C(C)C1CC=C(C)C(O)C1` (centres undefined), which “activity change, negative = inhibition” value is on record?
**A.** 0.898% (inactive)
